Entries with a potency or affinity are not part of this list.
What was measured:
Staphylococcus aureus = details: Concentration 20 uM; ASSAY_TEST Inhibition of Bacterial Growth; detection method Absorption (OD600); MEDIA CAMHB; plate type 384well; NBS; CORNING #3640; time 18 hr
Escherichia coli = details: Concentration 20 uM; ASSAY_TEST Inhibition of Bacterial Growth; detection method Absorption (OD600); MEDIA CAMHB; plate type 384well; NBS; CORNING #3640; time 18 hr

CN(C)C(=O)Oc1ccc[n+](C)c1.[Br-] [PYRIDOSTIGMINE BROMIDE]
Inhibition (Staphylococcus aureus): 10.54%
Inhibition (Escherichia coli): -0.78%

CCOC(=O)[C@H](CCc1ccccc1)N[C@@H](C)C(=O)N1[C@H](C(=O)O)C[C@@H]2CCC[C@@H]21
Inhibition (Staphylococcus aureus): 17.44%
Inhibition (Escherichia coli): 1.83%

CNCCCCOc1ccccc1Cc1ccccc1.Cl
Inhibition (Staphylococcus aureus): 10.88%
Inhibition (Escherichia coli): 6.1%

OCCN1C[C@H](O)[C@@H](O)[C@H](O)[C@H]1CO [MIGLITOL]
Inhibition (Staphylococcus aureus): 16.69%
Inhibition (Escherichia coli): 5.82%

CC(=O)OCC(=O)[C@@]12OC(C)(C)O[C@@H]1C[C@H]1[C@@H]3C[C@H](F)C4=CC(=O)C=C[C@]4(C)[C@@]3(F)[C@@H](O)C[C@@]12C [FLUOCINONIDE]
Inhibition (Staphylococcus aureus): 10.01%
Inhibition (Escherichia coli): -2.15%

C[C@H](N[C@@H](CCc1ccccc1)C(=O)O)C(=O)N1CCC[C@H]1C(=O)O [ENALAPRILAT ANHYDROUS]
Inhibition (Staphylococcus aureus): -5.3%
Inhibition (Escherichia coli): 7.09%

COc1cc(N)c(Cl)cc1C(=O)N[C@@H]1CCN(CCCOc2ccc(F)cc2)C[C@@H]1OC.O [(R,S)-CISAPRIDE MONOHYDRATE]
Inhibition (Staphylococcus aureus): 10.08%
Inhibition (Escherichia coli): 2.71%

CCCN(CCC)S(=O)(=O)c1ccc(C(=O)O)cc1 [PROBENECID]
Inhibition (Staphylococcus aureus): 13.34%
Inhibition (Escherichia coli): 1.2%

CC[C@]1(O)C[C@@H]2CN(CCc3c([nH]c4ccccc34)[C@@](C(=O)OC)(c3cc4c(cc3OC)N(C=O)[C@H]3[C@@](O)(C(=O)OC)[C@H](OC(C)=O)[C@]5(CC)C=CCN6CC[C@]43[C@@H]65)C2)C1.O=S(=O)(O)O
Inhibition (Staphylococcus aureus): 14.29%
Inhibition (Escherichia coli): -3.68%

CC(=O)O.NCc1ccc(S(N)(=O)=O)cc1 [MAFENIDE ACETATE]
Inhibition (Staphylococcus aureus): 12.98%
Inhibition (Escherichia coli): 1.36%

CS(=O)(=O)O.Cc1c(O)cccc1C(=O)N[C@@H](CSc1ccccc1)[C@H](O)CN1C[C@H]2CCCC[C@H]2C[C@H]1C(=O)NC(C)(C)C [NELFINAVIR MESYLATE]
Inhibition (Staphylococcus aureus): 8.63%
Inhibition (Escherichia coli): 1.35%

COc1ccccc1N1CCN(CC(O)COc2cccc3ccccc23)CC1 (centres undefined) [NAFTOPIDIL]
Inhibition (Staphylococcus aureus): 4.28%
Inhibition (Escherichia coli): 7.29%

O=C(CCNNC(=O)c1ccncc1)NCc1ccccc1 [NIALAMIDE]
Inhibition (Staphylococcus aureus): 16.28%
Inhibition (Escherichia coli): 8.37%

CC(C)NCC(O)c1cc(O)cc(O)c1 (centres undefined) [METAPROTERENOL]
Inhibition (Staphylococcus aureus): -6.69%
Inhibition (Escherichia coli): -6.08%

Nc1nc2c(ncn2COC(CO)CO)c(=O)[nH]1 [GANCICLOVIR]
Inhibition (Staphylococcus aureus): 7.88%
Inhibition (Escherichia coli): 0.63%

CN1CCN(C2=Nc3cc(F)ccc3Cc3ccccc32)CC1 [FLUPERLAPINE]
Inhibition (Staphylococcus aureus): 14.37%
Inhibition (Escherichia coli): 3.9%

CCOC(=O)O[C@]1(C(=O)OCCl)CC[C@H]2[C@@H]3CCC4=CC(=O)C=C[C@]4(C)[C@H]3[C@@H](O)C[C@@]21C [LOTEPREDNOL ETABONATE]
Inhibition (Staphylococcus aureus): -21.62%
Inhibition (Escherichia coli): 4.07%

CN(C)CC[C@@H](c1ccc(Br)cc1)c1ccccn1.O=C(O)/C=C\C(=O)O [DEXBROMPHENIRAMINE MALEATE]
Inhibition (Staphylococcus aureus): 4.45%
Inhibition (Escherichia coli): 5.01%

Cl.c1ccc2c(c1)CCCC2C1=NCCN1 (centres undefined) [TETRAHYDROZOLINE HYDROCHLORIDE]
Inhibition (Staphylococcus aureus): 17.23%
Inhibition (Escherichia coli): 7.52%

C#C[C@]1(O)CC[C@H]2[C@@H]3CCC4=CC(=O)CC[C@@H]4[C@H]3CC[C@@]21CC [LEVONORGESTREL]
Inhibition (Staphylococcus aureus): 8.4%
Inhibition (Escherichia coli): 3.88%

CN1CCC(=C2c3ccccc3CCc3sccc32)CC1.O=C(O)/C=C\C(=O)O
Inhibition (Staphylococcus aureus): 4.8%
Inhibition (Escherichia coli): 2.87%

C=C1/C(=C\C=C2/CCC[C@]3(C)[C@@H]([C@H](C)/C=C/[C@@H](O)C4CC4)CC[C@@H]23)C[C@@H](O)C[C@@H]1O [CALCIPOTRIENE]
Inhibition (Staphylococcus aureus): 9.78%
Inhibition (Escherichia coli): 4.8%

CC[C@@]1(O)C(=O)OCc2c1cc1n(c2=O)Cc2cc3c(CN(C)C)c(O)ccc3nc2-1.Cl [TOPOTECAN HYDROCHLORIDE]
Inhibition (Staphylococcus aureus): 12.09%
Inhibition (Escherichia coli): 3.87%

COc1ccc(-c2cc(=O)c3c(OC)c(OC)c(OC)c(OC)c3o2)cc1OC [NOBILETIN]
Inhibition (Staphylococcus aureus): 13.24%
Inhibition (Escherichia coli): -1.7%

CCc1ccc(CCOc2ccc(CC3SC(=O)NC3=O)cc2)nc1.Cl (centres undefined) [PIOGLITAZONE HYDROCHLORIDE]
Inhibition (Staphylococcus aureus): 3.82%
Inhibition (Escherichia coli): -0.97%

CC12CCC(=O)C=C1CCC1C2CCC2(C)C1CCC2(O)C(=O)CO (centres undefined)
Inhibition (Staphylococcus aureus): 8.54%
Inhibition (Escherichia coli): -7.68%

CCc1nn(CCCN2CCN(c3cccc(Cl)c3)CC2)c(=O)n1CCOc1ccccc1.Cl [NEFAZODONE HYDROCHLORIDE]
Inhibition (Staphylococcus aureus): 6.52%
Inhibition (Escherichia coli): 3.73%

CCOc1cc(CC(=O)N[C@@H](CC(C)C)c2ccccc2N2CCCCC2)ccc1C(=O)O [REPAGLINIDE]
Inhibition (Staphylococcus aureus): 15.76%
Inhibition (Escherichia coli): -4.96%

CC(C)(C(=O)c1cccnc1)c1cccnc1 [METYRAPONE]
Inhibition (Staphylococcus aureus): 4.18%
Inhibition (Escherichia coli): 6.34%

Nc1ccc(S(=O)(=O)c2ccc(N)cc2)cc1 [DAPSONE]
Inhibition (Staphylococcus aureus): -0.58%
Inhibition (Escherichia coli): 0.96%

CC(CN1c2ccccc2Sc2ccccc21)N(C)C.Cl (centres undefined) [PROMETHAZINE HYDROCHLORIDE]
Inhibition (Staphylococcus aureus): 15.79%
Inhibition (Escherichia coli): 1.25%

O=S(=O)([O-])CCS.[Na+] [MESNA]
Inhibition (Staphylococcus aureus): 2.58%
Inhibition (Escherichia coli): -2.71%

CC(=O)CCCCn1c(=O)c2c(ncn2C)n(C)c1=O [PENTOXIFYLLINE]
Inhibition (Staphylococcus aureus): 15.42%
Inhibition (Escherichia coli): 2.27%

CCCCC(=O)N(Cc1ccc(-c2ccccc2-c2nnn[nH]2)cc1)[C@H](C(=O)O)C(C)C
Inhibition (Staphylococcus aureus): 14.82%
Inhibition (Escherichia coli): 3.3%

Cc1cccc(C)c1NC(=O)C1CCCCN1C.Cl (centres undefined) [MEPIVACAINE HYDROCHLORIDE]
Inhibition (Staphylococcus aureus): 10.78%
Inhibition (Escherichia coli): 6.74%

CCC1(c2ccccc2)C(=O)NCNC1=O [PRIMIDONE]
Inhibition (Staphylococcus aureus): 13.4%
Inhibition (Escherichia coli): 3.86%

CC(Oc1c(Cl)cccc1Cl)C1=NCCN1.Cl (centres undefined) [LOFEXIDINE HYDROCHLORIDE]
Inhibition (Staphylococcus aureus): 7.96%
Inhibition (Escherichia coli): 0.12%

O=C1Nc2ccc(Cl)cc2[C@@](C#CC2CC2)(C(F)(F)F)O1 [EFAVIRENZ]
Inhibition (Staphylococcus aureus): 10.66%
Inhibition (Escherichia coli): -2.05%

CN1CCCCC1CCN1c2ccccc2Sc2ccc([S+](C)[O-])cc21.O=S(=O)(O)c1ccccc1 (centres undefined) [MESORIDAZINE BESYLATE]
Inhibition (Staphylococcus aureus): -15.92%
Inhibition (Escherichia coli): 4.24%

Cl.OC(CCN1CCCC1)(c1ccccc1)C1CCCCC1 (centres undefined) [PROCYCLIDINE HYDROCHLORIDE]
Inhibition (Staphylococcus aureus): 17.75%
Inhibition (Escherichia coli): -5.9%

Cc1ccsc1C(=CCCN1CCC[C@@H](C(=O)O)C1)c1sccc1C.Cl [TIAGABINE HYDROCHLORIDE]
Inhibition (Staphylococcus aureus): 12.29%
Inhibition (Escherichia coli): -1.1%

CC(=O)OCC(=O)[C@@]1(O)CC[C@H]2[C@@H]3CCC4=CC(=O)CC[C@]4(C)[C@H]3[C@@H](O)C[C@@]21C [HYDROCORTISONE ACETATE]
Inhibition (Staphylococcus aureus): 9.41%
Inhibition (Escherichia coli): 0.56%

COc1ccccc1OCCNCC(O)COc1cccc2[nH]c3ccccc3c12 (centres undefined) [CARVEDILOL]
Inhibition (Staphylococcus aureus): 10.39%
Inhibition (Escherichia coli): 6.44%

OCc1cc(C(O)CNCCCCCCOCCCCc2ccccc2)ccc1O (centres undefined) [SALMETEROL]
Inhibition (Staphylococcus aureus): 15.16%
Inhibition (Escherichia coli): 8.33%

CC(C(O)c1ccc(O)cc1)N1CCC(Cc2ccccc2)CC1.O.O=C(O)C(O)C(O)C(=O)O (centres undefined)
Inhibition (Staphylococcus aureus): 9.87%
Inhibition (Escherichia coli): -1.84%

NNC(=O)c1ccncc1 [ISONIAZID]
Inhibition (Staphylococcus aureus): 8.75%
Inhibition (Escherichia coli): 0.87%

Cl.O=C1c2c(O)ccc(O)c2C(=O)c2c(NCCNCCO)ccc(NCCNCCO)c21
Inhibition (Staphylococcus aureus): -9.15%
Inhibition (Escherichia coli): 4.04%

CN(C)CC/C=C1/c2ccccc2COc2ccc(CC(=O)O)cc21.Cl [OLOPATADINE HYDROCHLORIDE]
Inhibition (Staphylococcus aureus): -18.81%
Inhibition (Escherichia coli): 1.13%

CC1(C)O[C@@H]2C[C@H]3[C@@H]4C[C@H](F)C5=CC(=O)C=C[C@]5(C)[C@@]4(F)[C@@H](O)C[C@]3(C)[C@]2(C(=O)CO)O1 [FLUOCINOLONE ACETONIDE]
Inhibition (Staphylococcus aureus): -31.13%
Inhibition (Escherichia coli): 6.84%

CN1C(C(=O)Nc2ccccn2)=C(O)c2ccccc2S1(=O)=O.O
Inhibition (Staphylococcus aureus): 15.17%
Inhibition (Escherichia coli): -5.74%

CCN(CC)CCOC(=O)C1(C2CCCCC2)CCCCC1.Cl [DICYCLOMINE HYDROCHLORIDE]
Inhibition (Staphylococcus aureus): 8.61%
Inhibition (Escherichia coli): 0.37%

CCC(=O)O[C@]1(C(=O)CCl)[C@@H](C)C[C@H]2[C@@H]3CCC4=CC(=O)C=C[C@]4(C)[C@@]3(F)[C@@H](O)C[C@@]21C [CLOBETASOL PROPIONATE]
Inhibition (Staphylococcus aureus): -12.08%
Inhibition (Escherichia coli): -1.37%

CCN(CC)CCOc1ccc(C(=C(Cl)c2ccccc2)c2ccccc2)cc1.O=C(O)CC(O)(CC(=O)O)C(=O)O [CLOMIPHENE CITRATE]
Inhibition (Staphylococcus aureus): 43.2%
Inhibition (Escherichia coli): 2.4%

CCC(=C(c1ccccc1)c1ccc(OCCN(C)C)cc1)c1ccccc1
Inhibition (Staphylococcus aureus): 2.87%
Inhibition (Escherichia coli): 6.04%

COC(=O)C1=C(C)NC(C)=C(C(=O)O[C@@H]2CCCN(Cc3ccccc3)C2)[C@@H]1c1cccc([N+](=O)[O-])c1.Cl
Inhibition (Staphylococcus aureus): 8.73%
Inhibition (Escherichia coli): -0.62%

CC[C@H](C)C(=O)O[C@H]1C[C@H](O)C=C2C=C[C@H](C)[C@H](CC[C@@H](O)C[C@@H](O)CC(=O)[O-])[C@H]21.[Na+] [PRAVASTATIN SODIUM]
Inhibition (Staphylococcus aureus): 12.65%
Inhibition (Escherichia coli): 2.41%

O=C(O)COCCN1CCN([C@H](c2ccccc2)c2ccc(Cl)cc2)CC1 [LEVOCETIRIZINE]
Inhibition (Staphylococcus aureus): 11.65%
Inhibition (Escherichia coli): 5.57%

— ChEMBL document CHEMBL4513141, “CO-ADD screening of NIH (USA) - Clinical Collection” (2021)
